# The supplement of paper PMC4466140
# Assays:
# Experiment in all cases: SPOT peptide array binding signal intensity (averaged, normalized) (arbitrary units (background-subtracted, floor 0; scale differs between SH3 domains)); higher = stronger binding of the SH3 domain to the peptide
# CaNbp2 = molecular target: CaNbp2
# Method in brief: (§1)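 Binding signal refers to normalized, background-subtracted spot intensity averaged over replicates, expressed in arbitrary units that differ between domains. GST-fused SH3 domains from four yeast species were incubated at 10 μg/ml overnight at 4°C on cellulose membranes of synthetic 15-mer peptides with cysteines replaced by serines. Bound protein was detected with anti-GST antibody, an HRP anti-mouse secondary and luminol, and quantified with Genespotter.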
# CaRvs167 = molecular target: CaRvs167
# Method in brief: as §1
# CaRvs167-3 = molecular target: CaRvs167-3
# Method in brief: as §1
# CaSho1 = molecular target: CaSho1
# Method in brief: as §1
# CaSla1-D1-D2 = molecular target: CaSla1-D1-D2
# Method in brief: as §1
# CaSla1-D3 = molecular target: CaSla1-D3
# Method in brief: as §1
# ScAbp1 = molecular target: ScAbp1
# Method in brief: as §1
# ScBbc1 = molecular target: ScBbc1
# Method in brief: as §1
# ScBem1-D1 = molecular target: ScBem1-D1
# Method in brief: as §1
# ScBzz1-D1 = molecular target: ScBzz1-D1
# Method in brief: as §1
# ScBzz1-D2 = molecular target: ScBzz1-D2
# Method in brief: as §1
# ScCyk3 = molecular target: ScCyk3
# Method in brief: as §1
# ScFus1 = molecular target: ScFus1
# Method in brief: as §1
# ScHof1 = molecular target: ScHof1
# Method in brief: as §1
# ScHse1 = molecular target: ScHse1
# Method in brief: as §1
# ScLsb1 = molecular target: ScLsb1
# Method in brief: as §1
# ScLsb2 = molecular target: ScLsb2
# Method in brief: as §1
# ScLsb3 = molecular target: ScLsb3
# Method in brief: as §1
# ScLsb4 = molecular target: ScLsb4
# Method in brief: as §1
# ScMyo3 = molecular target: ScMyo3
# Method in brief: as §1
# ScMyo5 = molecular target: ScMyo5
# Method in brief: as §1
# ScNbp2 = molecular target: ScNbp2
# Method in brief: as §1
# ScPex13 = molecular target: ScPex13
# Method in brief: as §1
# ScRvs167 = molecular target: ScRvs167
# Method in brief: as §1
# ScSho1 = molecular target: ScSho1
# Method in brief: as §1
# ScSla1-D1-D2 = molecular target: ScSla1-D1-D2
# Method in brief: as §1
# ScSla1-D3 = molecular target: ScSla1-D3
# Method in brief: as §1
# SpAbp1-D1 = molecular target: SpAbp1-D1
# Method in brief: as §1
# SpBbc1 = molecular target: SpBbc1
# Method in brief: as §1
# SpBzz1-D1 = molecular target: SpBzz1-D1
# Method in brief: as §1
# SpBzz1-D2 = molecular target: SpBzz1-D2
# Method in brief: as §1
# SpCyk3 = molecular target: SpCyk3
# Method in brief: as §1
# SpHof1 = molecular target: SpHof1
# Method in brief: as §1
# SpHof1-2 = molecular target: SpHof1-2
# Method in brief: as §1
# SpHof1-3 = molecular target: SpHof1-3
# Method in brief: as §1
# SpHse1 = molecular target: SpHse1
# Method in brief: as §1
# SpLsb1 = molecular target: SpLsb1
# Method in brief: as §1
# SpLsb4 = molecular target: SpLsb4
# Method in brief: as §1
# SpMyo1 = molecular target: SpMyo1
# Method in brief: as §1
# SpNbp2 = molecular target: SpNbp2
# Method in brief: as §1
# SpPex13 = molecular target: SpPex13
# Method in brief: as §1
# SpRvs167 = molecular target: SpRvs167
# Method in brief: as §1
# SpSla1-D1-D2 = molecular target: SpSla1-D1-D2
# Method in brief: as §1
# SpSla1-D3 = molecular target: SpSla1-D3
# Method in brief: as §1
binder,measurement,setting,value
AGKRRLPLVRFKASD,SPOT peptide array binding signal intensity,CaNbp2,384
same,SPOT peptide array binding signal intensity,CaRvs167,51.3
same,SPOT peptide array binding signal intensity,CaRvs167-3,226
same,SPOT peptide array binding signal intensity,CaSho1,613
same,SPOT peptide array binding signal intensity,CaSla1-D1-D2,162
same,SPOT peptide array binding signal intensity,CaSla1-D3,114
same,SPOT peptide array binding signal intensity,ScAbp1,146
same,SPOT peptide array binding signal intensity,ScBbc1,30.8
same,SPOT peptide array binding signal intensity,ScBem1-D1,68.5
same,SPOT peptide array binding signal intensity,ScBzz1-D1,24
same,SPOT peptide array binding signal intensity,ScBzz1-D2,44
same,SPOT peptide array binding signal intensity,ScCyk3,71
same,SPOT peptide array binding signal intensity,ScFus1,584
same,SPOT peptide array binding signal intensity,ScHof1,5.5
same,SPOT peptide array binding signal intensity,ScHse1,2480
same,SPOT peptide array binding signal intensity,ScLsb1,4.5
same,SPOT peptide array binding signal intensity,ScLsb2,6.5
same,SPOT peptide array binding signal intensity,ScLsb3,478
same,SPOT peptide array binding signal intensity,ScLsb4,25.5
same,SPOT peptide array binding signal intensity,ScMyo3,5
same,SPOT peptide array binding signal intensity,ScMyo5,3
same,SPOT peptide array binding signal intensity,ScNbp2,626
same,SPOT peptide array binding signal intensity,ScPex13,6.75
same,SPOT peptide array binding signal intensity,ScRvs167,364
same,SPOT peptide array binding signal intensity,ScSho1,2030
same,SPOT peptide array binding signal intensity,ScSla1-D1-D2,1180
same,SPOT peptide array binding signal intensity,ScSla1-D3,9.75
same,SPOT peptide array binding signal intensity,SpAbp1-D1,592
same,SPOT peptide array binding signal intensity,SpBbc1,5.25
same,SPOT peptide array binding signal intensity,SpBzz1-D1,180
same,SPOT peptide array binding signal intensity,SpBzz1-D2,1
same,SPOT peptide array binding signal intensity,SpCyk3,67
same,SPOT peptide array binding signal intensity,SpHof1,481
same,SPOT peptide array binding signal intensity,SpHof1-2,99.5
same,SPOT peptide array binding signal intensity,SpHof1-3,412
same,SPOT peptide array binding signal intensity,SpHse1,536
same,SPOT peptide array binding signal intensity,SpLsb1,17
same,SPOT peptide array binding signal intensity,SpLsb4,354
same,SPOT peptide array binding signal intensity,SpMyo1,3.5
same,SPOT peptide array binding signal intensity,SpNbp2,1010
same,SPOT peptide array binding signal intensity,SpPex13,42.5
same,SPOT peptide array binding signal intensity,SpRvs167,248
same,SPOT peptide array binding signal intensity,SpSla1-D1-D2,4
same,SPOT peptide array binding signal intensity,SpSla1-D3,17.5
